# Measured values from PubChem BioAssay (NCATS).
# Values joined by “and” are separate entries in the source; they are usually repeats but may differ in a detail not shown here. Equal values may be shown once. A number with no mark means an inactive call. Inconclusive results are not listed. Active and inactive are the calls of the source. Unless noted, calls follow the shape of the dose curve; as a rule, active = well fitted inhibition curve with a large enough effect; inconclusive = small, poorly fitted or top-dose-only effect; inactive = flat fitted curve, though single readings scatter. Where a SMILES comes first, the peptide text is derived from it. Bridges are numbered along the chain shown (N, C = ends). [ ]: non-standard residue; d: D form. The star is where a group is joined. ξ: configuration not given here. d(aThr) = C[C@@H](O)[C@@H](N)C(=O)O; ξThr(3R) = C[C@@H](O)C(N)C(=O)O; X3 = CC[C@@H](C)CCCCC(=O)*; dDab = NCC[C@@H](N)C(=O)O
# What was measured:
# astro = control astrocytes; assay: Drug repurposing screens with cells derived from glioblastoma tumor samples (AID 1345199); settings: viability, ATP luminescence, 48 h; series mostly up to 45.9 µM; also: nearly all actives have a fitted effect of over 40% in size; also: potency is read from the fitted curve at half-maximal effect; as to activity, negative = cell killing: % is scaled to controls: 0 for no effect and ±100 for the full control effect
# In short: (§1)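 Four patient lines of CD133+ GBM neurospheres were screened at several concentrations; hits were retested in those lines plus three slower-growing GBM lines, using 48-hour treatment and ATP-based viability.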
# [1] = as above; settings: GBM patient neurospheres viability, ATP luminescence, 48 h; for Potency: tumour line A
# In short: as §1
# [2] = target: Nuclear receptor subfamily 1 group I member 2 (Rattus norvegicus) (UniProt Q9R1A7); assay: qHTS assay for small molecule activators of the rat pregnane X receptor (rPXR) signaling pathway (AID 651751; call rule not given here; also: 0% is about no effect); settings: rPXR reporter cells, luciferase (One-Glo), 24 h
# Sequence of Nuclear receptor subfamily 1 group I member 2 (Rattus norvegicus) (Q9R1A7 whole entry, looked up): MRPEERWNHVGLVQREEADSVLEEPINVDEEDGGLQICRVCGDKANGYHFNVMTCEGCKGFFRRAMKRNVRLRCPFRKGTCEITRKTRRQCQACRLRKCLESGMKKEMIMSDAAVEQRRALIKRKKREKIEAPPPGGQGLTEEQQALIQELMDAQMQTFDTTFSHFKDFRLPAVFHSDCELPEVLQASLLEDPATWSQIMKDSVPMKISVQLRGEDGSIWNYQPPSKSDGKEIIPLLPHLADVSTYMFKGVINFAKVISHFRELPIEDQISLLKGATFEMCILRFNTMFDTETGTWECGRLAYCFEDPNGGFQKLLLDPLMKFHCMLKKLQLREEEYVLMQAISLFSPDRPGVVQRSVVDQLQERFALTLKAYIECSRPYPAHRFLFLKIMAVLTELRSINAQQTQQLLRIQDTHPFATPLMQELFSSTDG
# [3] = qHTS assay for small molecule activators of the human pregnane X receptor (PXR) signaling pathway (AID 720659; call rule not given here; also: 0% is about no effect)
# [4] = at 45.9 µM (top of the series), tumour line B
# [5] = at 45.9 µM (top of the series), tumour line D
# [6] = at 46.1 µM (top of the series), tumour line C
structure (smiles),measurement,setting,value
Cc1cc(-c2ccc(N=Nc3ccc4c(S(=O)(=O)O)cc(S(=O)(=O)O)c(N)c4c3O)c(C)c2)ccc1N=Nc1ccc2c(S(=O)(=O)O)cc(S(=O)(=O)O)c(N)c2c1O,Potency,astro,17.8 µM (active)
CC[C@@]1([C@@H]2O[C@@H]([C@H]3O[C@@](O)(CO)[C@H](C)C[C@@H]3C)C[C@@H]2C)CC[C@H]([C@]2(C)CC[C@]3(C[C@H](O)[C@@H](C)[C@@H]([C@@H](C)[C@@H](OC)[C@H](C)C(=O)O)O3)O2)O1 (stereo in doubt),Potency,astro,14.1 µM (active)
O=C(O)Cc1nn(Cc2ccc(Br)cc2F)c(=O)c2ccccc12,"activity, negative = cell killing",[1]; [4],-21.4%
same,"activity, negative = cell killing",[1]; [5],-12.1%
same,Potency,astro,inactive
CCN(CC)C(=O)c1cccnc1,"activity, negative = cell killing",[1]; [4],-8.29%
same,"activity, negative = cell killing",[1]; [6],-25.5%
same,Potency,astro,inactive
CNC(=O)C[C@@H](N)C(=O)N[C@@H](C(=O)N[C@@H]1C(=O)N2[C@@H]1SC(C)(C)[C@@H]2C(=O)O)c1ccc(O)cc1,"activity, negative = cell killing",[1]; [4],-11.1%
same,"activity, negative = cell killing",[1]; [6],-11.3%
same,Potency,astro,inactive
C=C1c2c(Cl)ccc(O)c2C(O)=C2C(=O)[C@]3(O)C(O)=C(C(N)=O)C(=O)[C@@H](N(C)C)[C@@H]3[C@@H](O)[C@H]12,"activity, negative = cell killing","[1]; at 20 µM (top of the series), tumour line C",3.1%
same,"activity, negative = cell killing","[1]; at 21.2 µM (top of the series), tumour line D",-28.3%
same,Potency,astro,inactive
COc1ccc2c(c1)OC(C)(C)C(c1ccccc1)C2c1ccc(OCCN2CCCC2)cc1 (stereo not drawn),Potency,astro,35.5 µM (active)
C=C1CC[C@H](O)CC1=C/C=C1\CCC[C@]2(C)[C@@H]([C@H](C)CCCC(C)(C)O)CC[C@@H]12,Potency,astro,20 µM (active)
CN(C)CCC=C1c2ccccc2C(C)(C)c2ccccc21,Potency,astro,17.8 µM (active)
Cc1cc(-c2ccc(N=Nc3c(S(=O)(=O)O)cc4cc(S(=O)(=O)O)cc(N)c4c3O)c(C)c2)ccc1N=Nc1c(S(=O)(=O)O)cc2cc(S(=O)(=O)O)cc(N)c2c1O,Potency,astro,8.91 µM (active)
COc1ccccc1N1CCN(CCCC(=O)c2ccc(F)cc2)CC1,"activity, negative = cell killing",[1]; [4],-16%
same,Potency,[1],10 µM (active)
same,Potency,astro,inactive
CCCCCCCCCCCCCCCCOCCOCCOCCOCCOCCOCCOCCOCCOCCOCCOCCOCCOCCOCCOCCOCCOCCOCCOCCOCCO,Potency,astro,3.16 µM (active)
C=C[C@]1(C)C[C@@H](OC(=O)CSCCN(CC)CC)[C@]2(C)[C@H](C)CC[C@]3(CCC(=O)[C@H]32)[C@@H](C)[C@@H]1O,"activity, negative = cell killing",[1]; [4],-23.5%
same,Potency,[1],7.94 µM (active)
same,Potency,astro,inactive
CCC(=O)c1ccc2c(c1)N(CCCN1CCN(CCO)CC1)c1ccccc1S2,Potency,astro,17.8 µM (active)
C=C1C(CCl)(CCl)C2(Cl)C(Cl)C(Cl)C1(Cl)C2(Cl)Cl (stereo not drawn),Potency,astro,inactive
CCN(CC)CCC(=O)N1c2ccccc2Sc2ccc(C(F)(F)F)cc21,Potency,astro,inactive
N=C(N)n1cccn1,"activity, negative = cell killing",[1]; [4],-2.75%
same,Potency,astro,inactive
C=C1[C@@H]2CC[C@@H](C2)C1(C)C,"activity, negative = cell killing",[1]; [4],-1.58%
same,"activity, negative = cell killing",[1]; [5],-22%
same,Potency,astro,inactive
O=c1n(CC2CO2)c(=O)n(CC2CO2)c(=O)n1CC1CO1 (stereo not drawn),max response,[2],-7.41% and -4.4%
same,outcome,[3],inactive
CC[C@@H](C)CCCCC(=O)N[C@H](CCN)C(=O)N[C@@H](C(=O)N[C@H](CCN)C(=O)N[C@@H]1CCNC(=O)C([C@@H](C)O)NC(=O)[C@@H](CCN)NC(=O)[C@@H](CCN)NC(=O)[C@@H](CC(C)C)NC(=O)[C@@H](Cc2ccccc2)NC(=O)[C@@H](CCN)NC1=O)[C@@H](C)O (stereo partly drawn) (X3-[dDab][d(aThr)][dDab][dDab][dDab][dF][dL][dDab][dDab][ξThr(3R)]; lactam 4-C),"activity, negative = cell killing",[1]; [5],-10.3%
same,"activity, negative = cell killing",[1]; [6],4.35%
same,Potency,astro,inactive
C[N@+]12CCCC[C@@H]1CCC(=C(c1cccs1)c1cccs1)C2,Potency,astro,inactive
C=Cc1ccc(S(=O)(=O)O)cc1,"activity, negative = cell killing",[1]; [4],-6.14%
same,"activity, negative = cell killing",[1]; [5],-2.96%
same,Potency,astro,inactive
CCOc1cc(-c2nccc3cc(OC)c(OC)cc23)cc(OCC)c1OCC,Potency,astro,inactive
CCCCCCCCCc1ccc(OCCOCCO)cc1,Potency,astro,12.6 µM (active)
CC[C@@H](C(=O)[C@@H](C)[C@@H](O)[C@H](C)[C@@H]1O[C@@H]([C@@H](CC)C(=O)O)CC[C@@H]1C)[C@H]1O[C@]2(C=C[C@@H](O)[C@]3(CC[C@@](C)([C@H]4CC[C@](O)(CC)[C@H](C)O4)O3)O2)[C@H](C)C[C@@H]1C,Potency,astro,7.94 µM (active)
Cc1ccccn1,"activity, negative = cell killing",[1]; [4],-10.1%
same,"activity, negative = cell killing",[1]; [6],-22.4%
same,Potency,astro,inactive
